SMILES strings stand for the structures. Among all 39,000 compounds or so, about 3,300 (8.5%) were called active. What follows is part of a selection rich in actives, with near analogues and random picks from the rest.

For the assay, the system named is HepG2. Briefly: cytotoxicity call (relative viability < 0.9). The conditions noted are these: 10 µM.
In the case of `O=C(C[C@@H]1C[C@@H]2c3cc(NC(=O)C4CCOCC4)ccc3O[C@@H]2[C@H](CO)O1)NCc1ccc2c(c1)OCO2`, the cytotoxicity call is “inactive”.

As to `C[C@@H]1CCCCO[C@H](CN(C)C(=O)Nc2ccc(F)cc2)[C@@H](C)CN([C@@H](C)CO)C(=O)c2cc(NS(=O)(=O)c3ccc(Cl)cc3)ccc2O1`, the cytotoxicity call was “active”.

As for `COc1ccc2c(c1)OC1c3ccc(OC)cc3OCC21` (stereo not drawn), the cytotoxicity call is “inactive”.

Turning to `C=CCNC(=O)[C@H]1[C@@H]2C(=O)O[C@@H](c3ccccc3)[C@@H](c3ccccc3)N2[C@@H](c2ccc(OCCO)cc2)[C@]12C(=O)N(C(=O)OCCOC)c1ccc(C#CC3(O)CCCCCC3)cc12`, the cytotoxicity call was “inactive”.

Regarding `C[C@@H]1CN([C@@H](C)CO)C(=O)c2cc(NS(=O)(=O)c3ccccc3)ccc2O[C@@H](C)CCCCO[C@@H]1CN(C)S(=O)(=O)c1ccc(Cl)cc1`, the cytotoxicity call is “inactive”.

With `C[C@H](CO)N1C[C@H](C)[C@H](CN(C)S(=O)(=O)c2ccc(F)cc2)Oc2ccc(NC(=O)CCCN(C)C)cc2C1=O`, the cytotoxicity call was “inactive”.

Consider `Cc1noc(C)c1NC(=O)Nc1ccc2c(c1)C(=O)N([C@H](C)CO)C[C@H](C)[C@H](CN(C)Cc1ccc(Cl)c(Cl)c1)OCCCC[C@H](C)O2`, for which the cytotoxicity call was “inactive”.

`C[C@@H]1CN([C@H](C)CO)C(=O)Cc2cc(NS(C)(=O)=O)ccc2O[C@@H]1CN(C)S(C)(=O)=O`: the cytotoxicity call was “inactive”.

As to `CO[C@@H]1CN(C)C(=O)c2ccc(NC(=O)c3ccccc3)cc2OC[C@@H](C)N(C(=O)CN(C)C)C[C@@H]1C`, the cytotoxicity call is “inactive”.

As for `C[C@@H]1CCCCO[C@@H](CN(C)CC2CCCCC2)[C@@H](C)CN([C@@H](C)CO)C(=O)c2cc(NC(=O)Nc3cccc4ccccc34)ccc2O1`, the cytotoxicity call was “active”.

On to `C[C@@H]1CN([C@H](C)CO)C(=O)c2cccc(NC(=O)Nc3ccc(C(F)(F)F)cc3)c2O[C@H]1CN(C)Cc1ccc(-c2ccccc2)cc1`, for which the cytotoxicity call was “inactive”.

`CC(C)NC(=O)Nc1ccc2c(c1)C(=O)N([C@@H](C)CO)C[C@H](C)[C@H](CN(C)C(=O)Nc1ccc3c(c1)OCO3)O2`: the cytotoxicity call was “inactive”.

For the molecule `C[C@H](CO)N1C[C@H](C)[C@H](CN(C)C(=O)Nc2ccc3c(c2)OCO3)OCc2cnnn2CCCC1=O`, the cytotoxicity call was “inactive”.

Regarding `Oc1ccc(C=Cc2cc(O)cc(O)c2)cc1`, the cytotoxicity call was “inactive”.

`COc1cccc(C#Cc2ccc([C@@H]3[C@H](CO)N4C(=O)CN(S(=O)(=O)c5ccccc5C)C[C@@H]34)cc2)c1`: the cytotoxicity call was “inactive”.

Turning to `CCc1nc2ccc(C(=O)NCc3ccccc3OC)cn2c1N(CC)Cc1cccc(Br)c1`, the cytotoxicity call was “inactive”.

Consider `C[C@@H]1CN([C@H](C)CO)C(=O)c2cc(NC(=O)Nc3ccccc3)ccc2O[C@@H](C)CCCCO[C@@H]1CN(C)Cc1ccc(Cl)c(Cl)c1`, for which the cytotoxicity call is “active”.

Turning to `COc1ccc2[nH]c3c(-c4cccc5ccccc45)nccc3c2c1`, the cytotoxicity call is “inactive”.

As for `O=C(N[C@H](c1ccc(Cl)cc1)c1cnccn1)C1CCN(Cc2ccc(Oc3ccccc3)cc2)CC1`, the cytotoxicity call is “active”.

Regarding `CN1C[C@@H]2CN(C(=O)[C@H]3CCOC3)C[C@H]2C1=O`, the cytotoxicity call was “inactive”.

Take `C[C@@H]1CN([C@H](C)CO)C(=O)Cc2cc(NC(=O)Cc3cn(C)c4ccccc34)ccc2O[C@@H]1CN(C)S(=O)(=O)c1cn(C)cn1`: the cytotoxicity call is “inactive”.

Take `C[C@@H]1CN([C@H](C)CO)C(=O)Cc2cc(N(C)C)ccc2O[C@H]1CN(C)S(=O)(=O)c1ccc(Cl)cc1`: the cytotoxicity call was “inactive”.

For `C[C@@H]1CN([C@@H](C)CO)C(=O)c2cc(Br)cnc2O[C@H]1CN(C)Cc1ccccc1C(=O)O`, the cytotoxicity call was “inactive”.

`COc1cc2nc(N(C)CCCNC(=O)C3CCCO3)nc(N)c2cc1OC.Cl` (stereo not drawn): the cytotoxicity call was “inactive”.

As to `O=c1nc[nH]c2c1ncn2[C@@H]1O[C@H](CO)[C@@H](O)[C@H]1O`, the cytotoxicity call was “inactive”.

For `C[C@@H]1CCCCO[C@@H](CN(C)Cc2ccc(C(F)(F)F)cc2)[C@@H](C)CN([C@@H](C)CO)C(=O)c2cc(NC(=O)Nc3ccccc3)ccc2O1`, the cytotoxicity call was “inactive”.

As to `Cc1ccc(S(=O)(=O)N2C[C@@H](O)COC[C@@H]3O[C@@H](CC(=O)NCc4ccc5c(c4)OCO5)CC[C@H]32)cc1`, the cytotoxicity call was “inactive”.

For the molecule `C[C@@H]1CN([C@H](C)CO)C(=O)c2cc(NC(=O)CCN3CCOCC3)ccc2O[C@H]1CN(C)CC1CCCCC1`, the cytotoxicity call is “inactive”.

In the case of `C[C@H](CO)N1C[C@H](C)[C@H](CN(C)S(=O)(=O)c2cn(C)cn2)Oc2c(NC(=O)Nc3ccc(F)cc3)cccc2C1=O`, the cytotoxicity call is “inactive”.

With `C[C@@H]1CN([C@@H](C)CO)C(=O)Cc2cc(NC(=O)Nc3ccc(C(F)(F)F)cc3)ccc2O[C@@H]1CN(C)Cc1ccccc1`, the cytotoxicity call is “active”.

As to `C[C@@H]1CN([C@@H](C)CO)C(=O)c2cccc(NS(=O)(=O)c3cn(C)cn3)c2O[C@@H]1CN(C)C(=O)Nc1ccc2c(c1)OCO2`, the cytotoxicity call was “inactive”.

Turning to `C[C@@H]1CCCn2nncc2COCCNC1=O`, the cytotoxicity call is “inactive”.

In the case of `CC(C)NC(=O)N(C)C[C@@H]1Oc2c(NC(=O)Nc3ccc4c(c3)OCO4)cccc2C(=O)N([C@H](C)CO)C[C@@H]1C`, the cytotoxicity call is “inactive”.

For the molecule `Cc1cc(O)cc(=O)o1`, the cytotoxicity call was “inactive”.

`CCOC(=O)C(=O)N(C)CC(OC)OC`: the cytotoxicity call is “inactive”.

On to `C[C@@H]1CCCCO[C@@H](CN(C)Cc2ccccc2)[C@H](C)CN([C@@H](C)CO)C(=O)c2cc(NC(=O)NC3CCCCC3)ccc2O1`, for which the cytotoxicity call is “inactive”.

In the case of `COC(=O)C1=CC(CCCO)=C[C@@H](c2ccc(CN3CCCC3)cc2)N(Cc2sc3ccccc3c2Cl)C=C1C(=O)OC`, the cytotoxicity call is “inactive”.

Take `COc1c(C)c2c(c(O)c1CC=C(C)CCC(=O)OCCN1CCOCC1)C(=O)OC2`: the cytotoxicity call is “inactive”.

Regarding `C[C@@H]1CN([C@H](C)CO)C(=O)c2cccc(NS(=O)(=O)c3cn(C)cn3)c2O[C@@H]1CN(C)S(=O)(=O)c1ccc(F)cc1`, the cytotoxicity call was “inactive”.

For the molecule `Cc1noc(C)c1NC(=O)N(C)C[C@@H]1Oc2ccc(NC(=O)C3CC3)cc2CC(=O)N([C@@H](C)CO)C[C@H]1C`, the cytotoxicity call was “inactive”.

As for `COc1ccc(S(=O)(=O)N(C)C[C@H]2OCCCC[C@@H](C)Oc3ccc(NC(=O)c4ccccc4)cc3C(=O)N([C@@H](C)CO)C[C@H]2C)cc1`, the cytotoxicity call is “inactive”.

Take `CC(C)(N)c1cc(C(=O)N[C@@H]2CCc3ccc(Oc4ccnc5c4CCC(=O)N5)cc3C2)cc(C(F)(F)F)c1`: the cytotoxicity call was “active”.

`O=c1c(-c2ccc(O)cc2)coc2c([C@H]3O[C@H](CO)[C@@H](O)[C@H](O)[C@H]3O)c(O)ccc12`: the cytotoxicity call is “inactive”.

Turning to `COc1ccc2c3c([nH]c2c1)[C@H](CO)N(CC1CCCCC1)C[C@]13CN(C1)C(=O)Nc1cccc(c1)F`, the cytotoxicity call is “inactive”.

With `Cc1noc(C)c1S(=O)(=O)Nc1ccc2c(c1)CC(=O)N([C@H](C)CO)C[C@@H](C)[C@H](CN(C)S(=O)(=O)c1ccc(F)cc1)O2`, the cytotoxicity call is “inactive”.

On to `Cc1ccc(S(=O)(=O)N(C)C[C@@H]2Oc3ccc(NC(=O)Nc4cccc5ccccc45)cc3CC(=O)N([C@H](C)CO)C[C@@H]2C)cc1`, for which the cytotoxicity call was “active”.

Regarding `CC(C)c1nc(N(C)S(C)(=O)=O)nc(-c2ccc(F)cc2)c1C=CC(O)CC(O)CC(=O)[O-].[Ca+2]` (stereo not drawn), the cytotoxicity call was “inactive”.

For the molecule `O=C(C[C@H]1CC[C@@H]2[C@H](COC[C@H](O)CN2S(=O)(=O)c2ccccc2)O1)N1CCc2ccccc2C1`, the cytotoxicity call was “inactive”.

With `O=c1nc[nH]c2ccccc12`, the cytotoxicity call was “inactive”.

Turning to `C[C@@H]1CN([C@H](C)CO)C(=O)c2cc(NC(=O)Nc3ccccc3)ccc2O[C@H]1CN(C)Cc1ccc(C(F)(F)F)cc1`, the cytotoxicity call is “active”.

With `C[C@@H]1CN([C@@H](C)CO)C(=O)Cc2cc(NC(=O)Nc3cccc4ccccc34)ccc2O[C@@H]1CN(C)C(=O)Nc1ccc(C(F)(F)F)cc1`, the cytotoxicity call was “inactive”.

Turning to `C[C@H]1CN([C@@H](C)CO)C(=O)c2cccc(NC(=O)c3ccc(-c4nccs4)cc3)c2O[C@H]1CN(C)Cc1ccc(C(=O)Nc2ccccc2N)cc1`, the cytotoxicity call was “inactive”.

For the molecule `O=c1oc2c(O)c(O)cc3c(=O)oc4c(O)c(O)cc1c4c23`, the cytotoxicity call is “active”.

Regarding `COc1ccc(CN(C)C[C@H]2OCCCC[C@@H](C)Oc3ccc(NC(=O)Nc4ccc(C(F)(F)F)cc4)cc3C(=O)N([C@H](C)CO)C[C@H]2C)cc1`, the cytotoxicity call is “active”.

For the molecule `C[C@H]1CN([C@@H](C)CO)C(=O)Cc2cc(NS(=O)(=O)c3ccc(Cl)cc3)ccc2O[C@H]1CN(C)Cc1ccc(C(F)(F)F)cc1`, the cytotoxicity call was “active”.

Take `C[C@H](CO)N1C[C@H](C)[C@@H](CN(C)C(=O)CCC(F)(F)F)OCCCC[C@H](C)Oc2ccc(NC(=O)c3ccccc3)cc2C1=O`: the cytotoxicity call was “inactive”.

On to `C[C@H]1CCCCO[C@@H](CN(C)C(=O)Nc2cccc3ccccc23)[C@@H](C)CN([C@@H](C)CO)C(=O)c2cc(NC(=O)c3ccncc3)ccc2O1`, for which the cytotoxicity call is “inactive”.

Turning to `O=C(C[C@@H]1CC[C@@H]2[C@H](COC[C@H](O)CN2C(=O)c2ccncc2)O1)NC1CCC1`, the cytotoxicity call was “inactive”.

With `CO[C@@H]1[C@H](O[P@@](=O)(S)OC[C@H]2O[C@@H](n3cnc4c(N)ncnc43)C[C@@H]2O)[C@@H](CO)O[C@H]1n1ccc(=O)[nH]c1=O`, the cytotoxicity call is “active”.

Turning to `C[C@@H]1CN([C@H](C)CO)C(=O)c2cccc(NC(=O)Nc3ccc(F)cc3)c2O[C@@H]1CN(C)Cc1ccc(C(=O)Nc2ccccc2N)cc1`, the cytotoxicity call was “inactive”.

Regarding `CC(C)NC(=O)N(C)C[C@@H]1Oc2ccc(NC(=O)Nc3ccc4c(c3)OCO4)cc2CC(=O)N([C@H](C)CO)C[C@H]1C`, the cytotoxicity call was “inactive”.

Turning to `COc1ccc(S(=O)(=O)N(C)C[C@H]2Oc3ccc(NS(=O)(=O)c4cccs4)cc3C(=O)N([C@H](C)CO)C[C@@H]2C)cc1`, the cytotoxicity call is “inactive”.

On to `COc1ccc(S(=O)(=O)N2C[C@H](O)COC[C@@H]3O[C@H](CC(=O)NCc4ccc(Cl)c(Cl)c4)CC[C@H]32)cc1`, for which the cytotoxicity call was “inactive”.

On to `C[C@@H]1CN([C@@H](C)CO)C(=O)c2cc(C#Cc3ccccc3F)cnc2O[C@@H]1CN(C)S(=O)(=O)c1ccccc1`, for which the cytotoxicity call was “inactive”.

As for `Cc1ccc(S(=O)(=O)Nc2ccc3c(c2)CC(=O)N([C@H](C)CO)C[C@@H](C)[C@H](CN(C)Cc2ccncc2)O3)cc1`, the cytotoxicity call was “inactive”.
